Data on three compounds can be found in PubChem BioAssay (NCATS).

Each structure is given as a SMILES string. Where “and” joins values, the source holds several entries; their conditions need not be identical. Equal values may be shown once. Records with an inconclusive call do not appear. Calls of active or inactive are those of the source. Unless noted, calls come from the whole dose curve; as a rule, active = well fitted curve in the direction sought with a large enough effect; inconclusive = small, poorly fitted or top-dose-only effect, or another doubt; inactive = no such curve, though single readings can be large; an effect the other way counts as inactive or inconclusive.

For assay [1], the system named is Zika virus NS2B-NS3 protease. Briefly: Primary screen GU AMC qHTS for Zika virus inhibitors (AID 1347154).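 For activity change, negative = inhibition: 0% = no-inhibitor control and -100% = no-enzyme control.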 Note: nearly all actives have a fitted effect of over 70% in size. Put shortly:
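Fluorogenic AMC-substrate cleavage by noncovalent NS2B-NS3 protease complex (25 nM, pH 8.0 Tris buffer with Tween 20) followed for 15 minutes at room temperature (~20% conversion). Percent inhibition from ex340/em450 signal change, fitted by 4-parameter Hill equation.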

Assay [2] concerns the target Calcium and integrin-binding protein 1 (Homo sapiens) (UniProt Q99828). Briefly: Primary qHTS for Identification of Calcium Integrin Binding Protein 1 (CIB1) Competitor (AID 1508620). Put shortly: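 CIB1-GST (1 uM final) and compound incubated 15 min at room temperature before adding FITC-alphaIIb peptide tracer (100 nM final). Competition for binding read by fluorescence polarization (ex 480, em 540) after another 15 min at room temperature.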
Background: Quantitative high-throughput screening tests each substance at several concentrations.

Assay [3] has as its target Cytochrome P450 3A4 (Homo sapiens) (UniProt P08684). Briefly: Cytochrome P450 family 3 subfamily A member 4 (CYP3A4) small molecule antagonists: luciferase qHTS assay (AID 1645841; active = well fitted curve in the direction sought with a large enough effect in the repeat runs; an effect the other way counts as inactive or inconclusive; note: nearly all actives have a fitted effect of over 45% in size). Put shortly:
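Luminescent CYP3A4 activity readout: compounds plus enzyme-substrate mix 10 min at room temperature, reaction started with NADPH regenerating system for 1 h, stopped with detection reagent, read after 20 min. Ketoconazole served as control.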

In assay [4] the target is Cytochrome P450 2C9 (Homo sapiens) (UniProt P11712). As to the kind of experiment: Cytochrome P450 family 2 subfamily C member 9 (CYP2C9) small molecule antagonists: luciferase qHTS assay (AID 1645842; active = well fitted curve in the direction sought with a large enough effect in the repeat runs; an effect the other way counts as inactive or inconclusive; note: nearly all actives have a fitted effect of over 55% in size). Put shortly:
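P450-Glo CYP2C9 system: proluciferin substrate with enzyme in mix containing 0.4% BSA, 10 min at room temperature, then NADPH regeneration solution added and incubated 1 h at 37C. Detection reagent stopped reaction; luminescence read after 20 min as RLU.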

The nature of assay [5]: Primary qHTS for inhibitors of nuclear receptor binding SET domain protein 2 (NSD2) in an isogenic RCH-ACV NSD2 p.E1099K mutant (9B) (AID 1645876). Note: % is set by controls: 0 for no effect and ±100 for the full control effect; nearly all actives have a fitted effect of over 70% in size.
A short description of assay [6]: Primary qHTS for inhibitors of nuclear receptor binding SET domain protein 2 (NSD2) in an RCH-ACV wild type WT cells (2C) (AID 1645877). Note: nearly all actives have a fitted effect of over 70% in size.
Assay [7] addresses Glutathione peroxidase 1 (Homo sapiens) (UniProt P07203). Briefly: Primary qHTS Assay for Inhibitors of Recombinant Selenoprotein Glutathione Peroxidase 1 (GPX1) (AID 1845191). Note: % is set by controls: 0 for no effect and ±100 for the full control effect; nearly all actives have a fitted effect of over 65% in size. Put shortly:
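NADPH consumption tracked by fluorescence at 340/450 nm between t=0 and t=15 min, room temperature. Final mix: 10 nM GPX1, 100 nM glutathione reductase, 1 mM GSH, 0.5 mM NADPH, 0.5 mM cumene hydroperoxide, 0.01% BSA; 30 min compound–enzyme preincubation.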

The target of assay [8] is Phospholipid hydroperoxide glutathione peroxidase GPX4 (Homo sapiens) (UniProt P36969). Briefly: Primary qHTS Assay for Inhibitors of Recombinant Selenoprotein Glutathione Peroxidase 4 (GPX4) (AID 1845192). Note: nearly all actives have a fitted effect of over 65% in size. As to conditions: outcome: dose series up to 50 µM unless noted. Put shortly: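 NADPH consumption followed by fluorescence at 340/450 nm, t=0 and after 15 min at room temperature. Reaction started with cumene hydroperoxide (0.5 mM final) after 30 min compound–GPX4 preincubation; final 200 nM GPX4, 100 nM GR, 1 mM GSH, 0.5 mM NADPH.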
Sequence of Phospholipid hydroperoxide glutathione peroxidase GPX4 (Homo sapiens) (P36969 whole entry, looked up): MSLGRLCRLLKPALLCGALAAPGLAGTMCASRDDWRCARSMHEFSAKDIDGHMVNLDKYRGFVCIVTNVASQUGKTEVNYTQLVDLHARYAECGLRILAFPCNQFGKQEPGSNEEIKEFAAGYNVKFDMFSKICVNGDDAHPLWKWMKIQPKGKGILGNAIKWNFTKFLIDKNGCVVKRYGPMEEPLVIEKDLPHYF

Assay [9] addresses Glucocorticoid receptor (Homo sapiens) (UniProt P04150). Briefly: GR-GFP Redistribution (AID 450;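 active = compounds whose dose series gives a full or clear partial fitted curve of increased nuclear translocation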; note: potency is the fitted concentration of half-maximal effect). As to conditions: U2OS GR-GFP nuclear translocation, laser cytometry, 2 h.
Assay [10] shares this target. Briefly: GR-EFC Redistribution (AID 451; calls by dose curve; note: potency is the fitted concentration of half-maximal effect). The following applies: CHO-K1 GR-EFC translocation, beta-gal luminescence, 2 h. The method, boiled down: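 Translocation of GR-ED fusion to nuclear EA restores b-gal, read by luminescence after 1 h room-temperature detection. Engineered CHO-K1 biosensor cells, 1,000/well, exposed 2 h at 37 C to titrations up to 46 uM final.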

Assay [11] deals with Mitogen-activated protein kinase 10 (Mus musculus) (UniProt Q61831). As to the kind of experiment: JNK3 AlphaScreen Assay (AID 530; active = well fitted curve in either direction with a large enough effect, not every such curve was filed as active;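 note: kinase came from lysate of stimulated human HepG2 cells; signal reports phosphorylation of biotinylated GST-cJun 1-79 at Ser73 with 10 µM ATP; % is set by controls: 0 for no effect and ±100 for the full control effect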). The method, boiled down:
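qHTS titrations with 15 min compound pre-incubation before adding ATP (10 uM final). Read-out: AlphaScreen of Ser73-phosphorylated biotin-GST-cJun using HepG2 lysate JNK3 activated by IL-1β and TNFα.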
A general note: Bead proximity is the source of the signal in Alpha formats.

In assay [12] the target is 3',5'-cyclic-AMP phosphodiesterase 4B (Homo sapiens) (UniProt Q07343). Briefly: qHTS Assay for Inhibitors of PDE-IV (AID 607; active = well fitted activation curve with a large enough effect in the main read-out, with a control signal flat, not every such curve was filed as active; note: % of control where 0% means no effect). The method, boiled down: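 Live HEK293 cells with a modified cyclic nucleotide-gated (CNG) channel report intracellular cAMP via membrane-potential dye fluorescence (ex 535/em 590 nm). Endogenous PDE-IV was targeted. Compounds were tested at up to 22.9 uM final; RO 20-1724 100 uM served as control.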

Assay [13] deals with Cytochrome P450 3A4 (Homo sapiens) (UniProt P08684). Briefly: qHTS Assay for Activators of Cytochrome P450 3A4 (AID 885). Note: nearly all actives have a fitted effect of over 65% in size. The method, boiled down: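 Using 20nM recombinant human CYP3A4 in potassium phosphate (200mM), substrate Luciferin-PPXE at 25uM, luminescent luciferin detection followed a 60-min RT NADPH reaction; data scaled to 57 uM ketoconazole.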
Sequence of Cytochrome P450 3A4 (Homo sapiens) (P08684 whole entry, looked up): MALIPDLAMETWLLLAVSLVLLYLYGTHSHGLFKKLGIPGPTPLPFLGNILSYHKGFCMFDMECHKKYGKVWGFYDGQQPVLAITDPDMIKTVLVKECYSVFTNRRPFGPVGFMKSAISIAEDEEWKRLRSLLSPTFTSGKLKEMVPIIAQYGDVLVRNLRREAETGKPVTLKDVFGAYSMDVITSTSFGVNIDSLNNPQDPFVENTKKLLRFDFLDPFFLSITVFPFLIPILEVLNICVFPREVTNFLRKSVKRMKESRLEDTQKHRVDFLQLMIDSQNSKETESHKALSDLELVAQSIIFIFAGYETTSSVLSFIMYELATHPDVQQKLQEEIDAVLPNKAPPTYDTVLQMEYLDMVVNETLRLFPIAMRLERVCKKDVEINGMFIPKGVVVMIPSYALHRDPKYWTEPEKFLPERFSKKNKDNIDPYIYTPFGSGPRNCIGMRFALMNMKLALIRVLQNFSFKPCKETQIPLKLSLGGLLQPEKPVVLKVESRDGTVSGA
A short description of assay [14]: Confirmation and Secondary Assay for Modulators of Hemoglobin Beta Chain Splicing at IVS2 654 locus (AID 910).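 Note: HeLa cells stably carrying EGFP split by mutant beta-globin IVS2-654 intron; per-well total GFP intensity by laser scanning cytometry after 2-day treatment; % of control where 0% means no effect.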 The method, boiled down: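 Readout: per-well total peak green fluorescence (488 nm ex, 500–520 nm em) from objects 5–250 µm, reflecting correct splicing of an EGFP-654 reporter. Compounds were applied for 2 days at 37 °C to overnight-plated HeLa EGFP-654 cells; controls were DMSO and 500 nM IVS2-654 PNA.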

Assay [15] can be described thus: Confirmation and Secondary Assay for Modulators of Hemoglobin Beta Chain Splicing at IVS2 705 locus (AID 930).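 Note: HeLa cells stably expressing the EGFP-705 splicing reporter; GFP fluorescence per well restored by corrected splicing of the IVS2-705 intron in EGFP; % of control where 0% means no effect.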 Put shortly: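 Per-well GFP, captured at 1 x 8 µm resolution with 488 nm excitation, served as the read-out for HeLa EGFP-705 cells incubated 2 days with test compound versus DMSO.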
A short description of assay [16]: qHTS Assay for Lipid Storage Modulators (AID 1519; calls by dose curve). As to conditions: Drosophila S3 cells, BODIPY lipid droplet/cell ratio, laser cytometry, cells loaded with oleic acid. Put shortly:
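Cells seeded at 5,000 per well were treated with compounds over a concentration series and loaded with oleic acid (400 uM, as added). Lipid droplet fluorescence (488 nm excitation, 500-530 nm channel) was read by laser-scanning cytometry and normalized to 20 uM Triacsin C.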

In assay [17] the target is Ubiquitin carboxyl-terminal hydrolase 1 (Homo sapiens) (UniProt O94782). As to the kind of experiment: Inhibitors of USP1/UAF1: Pilot qHTS (AID 504865).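 Note: rhodamine fluorescence freed from ubiquitin-rhodamine substrate followed over time; top concentration of the series differs between compounds; % is set by controls: 0 for no effect and ±100 for the full control effect; nearly all actives have a fitted effect of over 35% in size.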 Put shortly:
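USP1/UAF1 complex (1nM) preincubated with compound 15 min at room temperature, then Ub-Rho substrate (150nM final) added. Fluorescence read kinetically at 480/540 nm, 6 reads every 60 seconds. Buffer: 50mM HEPES pH 7.8, 0.5mM EDTA, 0.1 mg/ml BSA, 1mM TCEP, 0.01% Tween-20.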

Assay [18] concerns the target DNA dC->dU-editing enzyme APOBEC-3G (Homo sapiens) (UniProt Q9HC16). As to the kind of experiment: qHTS for inhibitors of Vif-A3G interactions: Validation (AID 588379). Note: 0% is about no effect. Put shortly: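 Yellow fluorescence (Ex 488, Em 500-530) of Vif-coexpressing HeLa A3G-eYFP cells, scanned by Acumen cytometer, reports blocked A3G degradation. Cells plated at 700/well overnight at 37 deg C before compound addition, then a further overnight compound incubation at 37 deg C.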

The nature of assay [19]: Counterscreen qHTS for small molecule stabilizers of the endoplasmic reticulum resident proteome: GLuc-NoTag assay (AID 1508627).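 Note: 0% = thapsigargin alone and -100% = DMSO vehicle control.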 The method, boiled down:
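Counterscreen line: SH-SY5Y-GLuc-NoTag cells, treated with compound 19 hr before a 4 hr, 100 nM thapsigargin calcium depletion. Secreted Gaussia luciferase in the medium was measured by luminescence after coelenterazine was added (0.07x final), with cells unlysed.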
For orientation: Counterscreens check selectivity or assay interference.

The nature of assay [20]: Cell Viability qHTS for small molecule stabilizers of the endoplasmic reticulum resident proteome (AID 1508629).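 Note: human SH-SY5Y neuroblastoma cells carrying the GLuc-SERCaMP reporter; compound exposure about 46 h in total before the viability read; % is set by controls: 0 for no effect and ±100 for the full control effect.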 As to conditions: cell viability counter-screen, 100 nM thapsigargin for final 4 h.
The nature of assay [21]: AP1 Signaling Pathway (AID 357; active = well fitted curve in either direction with a large enough effect, not every such curve was filed as active;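 note: ME-180 reporter cells stimulated with EGF at its EC50 level; % is set by controls: 0 for no effect and ±100 for the full control effect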). The following applies: ME-180 AP-1-bla reporter, EGF-induced, beta-lactamase ratio, 5 h. The method, boiled down:
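Cells are seeded overnight, exposed to compound titrations and an EC50 level of EGF for 5 hours at 37 °C, then loaded with CCF4 dye for 2.5 hours. Beta-lactamase activity under the AP-1 element is read as a blue/green ratio.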

A short description of assay [22]: Stat Signaling Pathway (AID 446; active = well fitted curve in either direction with a large enough effect, not every such curve was filed as active;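 note: ME-180 cervical cancer cells given 40 pM IL-6 alongside compound; SIE-controlled beta-lactamase reporter measured as 460/530 nm FRET emission ratio; % is set by controls: 0 for no effect and ±100 for the full control effect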). The following applies: ME-180 (cervical carcinoma) SIE beta-lactamase reporter, IL-6 stimulated, 5 h. The method, boiled down:
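Overnight-plated ME-180 cells bearing a STAT Inducible Element beta-lactamase reporter; 5 h co-exposure to compound and 40 pM IL-6; values normalized to 300 pM IL-6 and 125 nM JAK inhibitor controls.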

Assay [23] addresses Guanine nucleotide-binding protein G(i) subunit alpha-1 (Homo sapiens) (UniProt P63096). As to the kind of experiment: qHTS Assay for Inhibitors of RGS12 GoLoco Motif Activity (Green Fluorophore) (AID 879).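 Note: 0% = labeled peptide with Gαi1 and full inhibition = labeled peptide alone without protein; negative values mean loss of peptide binding seen as reduced polarization.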 The method, boiled down:
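A drop in FITC polarization marked displacement of the FITC-tagged RGS12 GoLoco peptide (10 nM) from Gαi1 (50 nM). Compounds were incubated 10 min at room temperature in Tris pH 7.5 buffer containing 150 mM NaCl, 0.1 mM GDP and 0.05% NP40; unlabeled peptide titration served as control.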

A short description of assay [24]: qHTS Assay for Identification of Small Molecule Agonists for Thrombopoietin (TPO) Signaling Pathway (AID 917). Note: % is set by controls: 0 for no effect and ±100 for the full control effect. Put shortly: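 First, Ba/F3 cells with human TPO receptor were held overnight without IL-3. Next, compounds and TPO (26 pM final) were added. After 24 hrs at 37 C, luciferase detection reagent was added and luminescence measured following 10 min at room temperature.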

The target of assay [25] is Pyruvate kinase (Leishmania mexicana) (UniProt Q27686). Briefly: qHTS Validation Assay for Inhibitors of Leishmania Mexicana Pyruvate Kinase (AID 945).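 Note: 0% = DMSO only neutral control wells.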 Put shortly:
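An endpoint luciferase assay: 0.2 nM LmPYK E451W turns over 0.5 mM PEP with 0.1 mM ADP for 1 h at room temperature, pH 7.2, before PKLight addition. Values are normalized to DMSO-only wells.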

Assay [26] concerns the target Pyruvate kinase PKM (Homo sapiens) (UniProt P14618). Briefly: qHTS Assay for Activators of Human Muscle Pyruvate Kinase (AID 954; active = well fitted curve in the direction sought with a large enough effect, not every such curve was filed as active;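 note: 0% = uninhibited enzyme and -100% = no enzyme or full thiadiazolimine inhibition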). Put shortly:
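Screening used highly purified human pyruvate kinase M2 under submaximal activity, with PEP at its Km and ADP below Km. After an hour at room temperature, ATP was read by luciferase luminescence.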

Assay [27] has as its target Alpha-galactosidase A (Homo sapiens) (UniProt P06280). As to the kind of experiment: Counterscreen for Glucocerebrosidase Inhibitors: qHTS Assay for Human alpha-Galactosidase at pH 4.5 (AID 992). Note: 0% is about no effect. The method, boiled down: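 Each compound is preincubated briefly with 2 nM enzyme before substrate addition (80 uM); plates then sit 20 min at ambient temperature, are quenched with 1M NaOH/1M glycine, and read fluorometrically.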

The target in assay [28] is alpha-glucosidase (Oryza sativa, rice) (UniProt Q653V4). As to the kind of experiment: Counterscreen for Glucocerebrosidase Inhibitors: qHTS Assay for Rice alpha-Glucosidase at pH 5.0 (AID 997).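 Note: 0% = full activity with enzyme and -100% = basal without enzyme.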 Put shortly:
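Endpoint fluorogenic assay at pH 5.0: compounds (0.7 nM to 77 uM) titrated against 4 nM rice enzyme and 400 uM 4-MU-alpha-glucoside for 20 min at room temperature; NaOH/glycine stop, read ex 365/em 440 nm, Hill-fitted AC50.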

Assay [29] can be described thus: Confirmatory qHTS for small molecule stabilizers of the endoplasmic reticulum resident proteome: Secreted ER Calcium Modulated Protein (SERCaMP) assay (AID 1508628). Note: potency is the fitted concentration of half-maximal effect; nearly all actives have a fitted effect of over 40% in size. The method, boiled down:
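Reporter secretion upon ER calcium depletion (100 nM thapsigargin, 4 h, 37C) is measured as medium luminescence with coelenterazine, after 16 h compound pretreatment of SH-SY5Y-GLuc-SERCaMP cells; primary at three concentrations up to 38.3 uM, follow-up at 11 (up to 76.6 uM).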

Assay [30] is described as follows: NCATS anti-infectives library activity on HEK293 viability as a counter-qHTS vs the C. elegans viability qHTS (AID 1745854). Note: % is set by controls: 0 for no effect and ±100 for the full control effect. Put shortly:
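Cytotoxicity counter-screen to a worm viability qHTS: CellTiter-Glo luminescence read 10 min after reagent addition. Compounds (final up to 41.7 uM, a 1:5 dilution series) incubated 24 hr at 37C with 1,500 HEK293 cells per well; digitonin control.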

Sequence of DNA dC->dU-editing enzyme APOBEC-3G (Homo sapiens) (Q9HC16 whole entry, looked up): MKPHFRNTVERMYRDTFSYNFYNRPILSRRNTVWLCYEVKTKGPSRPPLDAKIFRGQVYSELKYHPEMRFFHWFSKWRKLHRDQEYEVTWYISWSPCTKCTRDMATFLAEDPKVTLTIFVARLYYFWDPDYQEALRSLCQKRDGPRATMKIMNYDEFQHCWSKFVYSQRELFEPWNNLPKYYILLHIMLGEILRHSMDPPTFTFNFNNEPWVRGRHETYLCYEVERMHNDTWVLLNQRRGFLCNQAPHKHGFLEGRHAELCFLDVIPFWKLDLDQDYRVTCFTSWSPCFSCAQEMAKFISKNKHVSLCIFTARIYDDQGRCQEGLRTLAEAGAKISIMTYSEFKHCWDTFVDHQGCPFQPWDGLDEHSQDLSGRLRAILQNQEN
Sequence of Ubiquitin carboxyl-terminal hydrolase 1 (Homo sapiens) (O94782 whole entry, looked up): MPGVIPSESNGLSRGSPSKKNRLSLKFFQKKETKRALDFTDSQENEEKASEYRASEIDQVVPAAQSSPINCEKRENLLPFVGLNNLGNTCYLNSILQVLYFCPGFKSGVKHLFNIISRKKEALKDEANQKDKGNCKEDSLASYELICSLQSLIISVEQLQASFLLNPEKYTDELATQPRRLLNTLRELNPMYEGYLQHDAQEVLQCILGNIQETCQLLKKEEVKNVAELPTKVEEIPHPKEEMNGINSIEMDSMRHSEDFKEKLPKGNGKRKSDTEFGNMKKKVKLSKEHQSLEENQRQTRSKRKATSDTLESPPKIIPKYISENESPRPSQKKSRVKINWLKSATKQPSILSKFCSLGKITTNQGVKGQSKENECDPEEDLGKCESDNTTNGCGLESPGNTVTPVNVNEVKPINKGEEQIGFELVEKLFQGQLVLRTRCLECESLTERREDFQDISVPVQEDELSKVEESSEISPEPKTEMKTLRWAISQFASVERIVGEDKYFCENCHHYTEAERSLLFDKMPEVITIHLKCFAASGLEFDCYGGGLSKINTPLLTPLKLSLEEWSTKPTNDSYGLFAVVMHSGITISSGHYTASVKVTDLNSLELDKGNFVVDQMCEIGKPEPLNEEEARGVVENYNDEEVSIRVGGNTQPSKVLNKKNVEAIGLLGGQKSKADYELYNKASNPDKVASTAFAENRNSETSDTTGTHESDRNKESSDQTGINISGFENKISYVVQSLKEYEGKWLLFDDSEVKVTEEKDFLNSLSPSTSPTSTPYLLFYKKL
Sequence of Glucocorticoid receptor (Homo sapiens) (P04150 whole entry, looked up, the tested form may be a part): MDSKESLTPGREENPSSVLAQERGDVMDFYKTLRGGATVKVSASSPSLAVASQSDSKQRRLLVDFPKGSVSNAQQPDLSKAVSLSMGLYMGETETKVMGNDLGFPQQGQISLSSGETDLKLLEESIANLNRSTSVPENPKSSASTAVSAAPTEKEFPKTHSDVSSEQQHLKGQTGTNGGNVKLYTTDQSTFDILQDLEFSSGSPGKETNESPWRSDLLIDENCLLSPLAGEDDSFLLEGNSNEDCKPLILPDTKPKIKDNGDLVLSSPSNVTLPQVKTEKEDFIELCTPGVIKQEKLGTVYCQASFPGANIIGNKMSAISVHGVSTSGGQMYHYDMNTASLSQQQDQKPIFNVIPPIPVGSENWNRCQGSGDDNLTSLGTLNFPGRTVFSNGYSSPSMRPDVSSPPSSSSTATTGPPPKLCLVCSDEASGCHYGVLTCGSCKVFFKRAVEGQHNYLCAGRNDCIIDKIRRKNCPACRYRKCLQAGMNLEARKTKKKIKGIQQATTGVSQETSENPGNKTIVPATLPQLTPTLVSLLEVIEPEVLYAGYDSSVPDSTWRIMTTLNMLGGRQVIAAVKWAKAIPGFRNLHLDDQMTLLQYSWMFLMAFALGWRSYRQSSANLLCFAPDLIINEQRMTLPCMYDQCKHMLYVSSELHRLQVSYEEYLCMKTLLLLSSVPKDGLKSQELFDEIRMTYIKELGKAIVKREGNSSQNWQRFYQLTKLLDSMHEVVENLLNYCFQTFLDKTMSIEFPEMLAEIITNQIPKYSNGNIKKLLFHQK
Sequence of Glutathione peroxidase 1 (Homo sapiens) (P07203 whole entry, looked up): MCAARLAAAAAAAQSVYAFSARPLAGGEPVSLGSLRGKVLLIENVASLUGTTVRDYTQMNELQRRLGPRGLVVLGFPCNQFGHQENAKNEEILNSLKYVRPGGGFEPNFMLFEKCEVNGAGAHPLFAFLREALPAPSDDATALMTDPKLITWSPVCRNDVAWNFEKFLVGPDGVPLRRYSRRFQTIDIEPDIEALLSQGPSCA
Sequence of Calcium and integrin-binding protein 1 (Homo sapiens) (Q99828 whole entry, looked up): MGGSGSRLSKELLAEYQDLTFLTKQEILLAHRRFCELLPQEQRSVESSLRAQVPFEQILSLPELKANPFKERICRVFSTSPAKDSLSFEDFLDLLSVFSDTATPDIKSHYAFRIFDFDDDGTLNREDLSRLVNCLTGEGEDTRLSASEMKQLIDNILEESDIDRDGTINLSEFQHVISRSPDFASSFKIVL
Sequence of Pyruvate kinase PKM (Homo sapiens) (P14618 whole entry, looked up): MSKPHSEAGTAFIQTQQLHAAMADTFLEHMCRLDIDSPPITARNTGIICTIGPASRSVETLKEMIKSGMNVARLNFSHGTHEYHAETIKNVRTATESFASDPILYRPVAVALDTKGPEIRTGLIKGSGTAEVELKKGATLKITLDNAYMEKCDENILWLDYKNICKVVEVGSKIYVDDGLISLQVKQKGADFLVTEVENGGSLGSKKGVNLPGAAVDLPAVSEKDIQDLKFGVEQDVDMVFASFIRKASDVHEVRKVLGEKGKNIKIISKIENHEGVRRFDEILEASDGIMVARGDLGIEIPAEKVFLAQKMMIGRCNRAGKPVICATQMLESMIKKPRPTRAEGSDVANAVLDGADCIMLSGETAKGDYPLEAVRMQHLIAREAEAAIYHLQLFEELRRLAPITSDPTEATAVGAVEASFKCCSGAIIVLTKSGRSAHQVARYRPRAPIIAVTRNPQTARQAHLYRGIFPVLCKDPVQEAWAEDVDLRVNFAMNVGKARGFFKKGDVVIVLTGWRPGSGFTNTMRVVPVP
Sequence of Alpha-galactosidase A (Homo sapiens) (P06280 whole entry, looked up): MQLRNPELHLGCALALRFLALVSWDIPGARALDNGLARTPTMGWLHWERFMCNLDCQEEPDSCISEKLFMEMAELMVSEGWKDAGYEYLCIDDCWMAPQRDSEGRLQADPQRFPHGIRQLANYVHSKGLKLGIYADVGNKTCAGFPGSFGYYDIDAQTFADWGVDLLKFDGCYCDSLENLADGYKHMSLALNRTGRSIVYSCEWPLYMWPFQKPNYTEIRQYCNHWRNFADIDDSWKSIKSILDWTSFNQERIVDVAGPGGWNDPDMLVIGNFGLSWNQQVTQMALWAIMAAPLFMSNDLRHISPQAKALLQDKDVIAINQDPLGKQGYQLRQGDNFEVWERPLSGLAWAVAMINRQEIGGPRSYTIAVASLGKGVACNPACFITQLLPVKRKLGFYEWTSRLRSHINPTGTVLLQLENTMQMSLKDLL
Sequence of Cytochrome P450 2C9 (Homo sapiens) (P11712 whole entry, looked up): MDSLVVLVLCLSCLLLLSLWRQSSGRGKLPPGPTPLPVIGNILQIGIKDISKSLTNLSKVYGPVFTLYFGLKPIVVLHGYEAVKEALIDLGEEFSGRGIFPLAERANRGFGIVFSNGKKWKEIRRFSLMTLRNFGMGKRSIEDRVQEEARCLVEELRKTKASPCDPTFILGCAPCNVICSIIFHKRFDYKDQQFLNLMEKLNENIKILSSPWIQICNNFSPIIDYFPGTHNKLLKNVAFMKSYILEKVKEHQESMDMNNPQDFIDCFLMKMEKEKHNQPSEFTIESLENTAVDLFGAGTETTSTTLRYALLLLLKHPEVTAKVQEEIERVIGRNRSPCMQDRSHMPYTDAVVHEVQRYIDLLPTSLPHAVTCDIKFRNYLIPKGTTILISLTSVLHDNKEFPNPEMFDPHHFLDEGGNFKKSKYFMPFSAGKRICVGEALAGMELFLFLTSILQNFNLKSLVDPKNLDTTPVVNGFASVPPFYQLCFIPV
Sequence of Guanine nucleotide-binding protein G(i) subunit alpha-1 (Homo sapiens) (P63096 whole entry, looked up): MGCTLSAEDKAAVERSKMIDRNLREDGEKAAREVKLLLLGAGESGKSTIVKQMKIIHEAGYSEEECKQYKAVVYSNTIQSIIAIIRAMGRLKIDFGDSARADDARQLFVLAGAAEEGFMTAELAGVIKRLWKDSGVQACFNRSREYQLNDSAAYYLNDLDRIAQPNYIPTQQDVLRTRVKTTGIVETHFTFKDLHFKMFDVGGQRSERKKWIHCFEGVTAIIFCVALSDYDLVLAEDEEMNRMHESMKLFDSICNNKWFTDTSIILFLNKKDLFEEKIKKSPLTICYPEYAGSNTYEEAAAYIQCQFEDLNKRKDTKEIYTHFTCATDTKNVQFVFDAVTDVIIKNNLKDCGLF

As to `CCCCN=C(N)NC(=N)N`, the result in [1], in [2], in assay [3] and in [4] was inactive. Moreover, the Potency result in assay [5], in [6] and in assay [7] was “inactive” throughout. Moreover, the outcome in assay [8] is “inactive [setting not given]”.
For `NCCOB(c1ccccc1)c1ccccc1`, the Potency in [9] and in assay [10] was > 46 µM (inactive) throughout. Moreover, the Potency entry in assay [11], in assay [12], in [13], in assay [17], in assay [18] and in assay [1] was “inactive” throughout. Moreover, the Potency result in [19] was “inactive”. Besides, the compound was called inactive in assay [14] and in [15]. The activity change, negative = inhibition in assay [16] (at 57.5 µM (top of the series)) was -7.96% (inactive) and -2.88% (inactive). The max response is -4.57% and 13.6% in assay [16] (measured here: cell count channel max response); -11.1% and 11.6% in [16] (measured here: lipid channel max response); 2.88% (inactive) in assay [20].
For the compound `COc1ccc(CCN(C)CCC[C@@](C#N)(c2ccc(OC)c(OC)c2)C(C)C)cc1OC`, the activity change, negative = inhibition in assay [21] (at 17.2 µM (top of the series)) is 2.2% (inactive); in assay [21] (at 38 µM (top of the series)), 10.5% (inactive). In addition, the activity, negative = inhibition is -16.1% (inactive) in assay [22] (at 17.2 µM (top of the series)) and -6.6% (inactive) in assay [22] (at 38 µM (top of the series)). In addition, the Potency result in [11], in assay [24], in [25], in assay [18], in [1] and in assay [19] was “inactive” in each case. Besides, the outcome in assay [23], in [26], in [27], in assay [28] and in assay [30] was inactive. In assay [29], the Potency was 12.6 µM (active).
